Measured values published in PubChem BioAssay AID1159580 (chemical genetic matrix, 2015).
The whole screen tested about 5,500 compounds, of which about 2,000 (36%) were called active. Roughly 18% stayed inconclusive and do not appear here. No stated cut-off is given here; in the data, active means normalized growth mostly below about 0.91 (no sharp cut-off); inconclusive means no clear call, values can overlap the other calls; inactive means mostly above about 0.92. This is one part of the list.

Assay: chemical genetic growth profiling, strain panel (AID 1159580);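 further: tested at 20 µM; growth read once vehicle control cultures reached saturation at 30 °C; 1 = growth at the plate median or of vehicle wells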
Conditions: growth OD

Measured: normalized growth

C[C@@H]([C@H](O)c1ccccc1)N(C)C
inactive: S. cerevisiae deletion strains, locus YAL013W, strain DEP1, stronger effect = lower value 1.01 | S. cerevisiae deletion strains, locus YAL021C, strain ccr4, stronger effect = lower value 1.01 | S. cerevisiae deletion strains, locus YAL026C, strain drs2, stronger effect = lower value 1.01 | S. cerevisiae deletion strains, locus YAL030W, strain snc1, stronger effect = lower value 1.02 | S. cerevisiae deletion strains, locus YBL061C, strain skt5, stronger effect = lower value 1.01 | S. cerevisiae deletion strains, locus YBR009C, strain hhf1, stronger effect = lower value 1.01 | S. cerevisiae deletion strains, locus YBR021W, strain FUR4, stronger effect = lower value 0.983 | S. cerevisiae deletion strains, locus YBR023C, strain chs3, stronger effect = lower value 1.01 | S. cerevisiae deletion strains, locus YBR171W, strain sec66, stronger effect = lower value 1.03 | S. cerevisiae deletion strains, locus YBR229C, strain ROT2, stronger effect = lower value 1 | S. cerevisiae deletion strains, locus YBR231C, strain swc5, stronger effect = lower value 1.01 | S. cerevisiae deletion strains, locus YBR279W, strain paf1, stronger effect = lower value 1.02 | S. cerevisiae deletion strains, locus YCL011C, strain gbp2, stronger effect = lower value 1.01 | S. cerevisiae deletion strains, locus YCL016C, strain dcc1, stronger effect = lower value 1.01 | S. cerevisiae deletion strains, locus YCL029C, strain bik1, stronger effect = lower value 1 | S. cerevisiae deletion strains, locus YCL061C, strain MRC1, stronger effect = lower value 1.01 | S. cerevisiae deletion strains, locus YCL069W, strain vba3, stronger effect = lower value 1.01 | S. cerevisiae deletion strains, locus YCR088W, strain abp1, stronger effect = lower value 1.01 | S. cerevisiae deletion strains, locus YDL005C, strain med2, stronger effect = lower value 1.02 | S. cerevisiae deletion strains, locus YDL035C, strain GPR1, stronger effect = lower value 1.02 | S. cerevisiae deletion strains, locus YDL040C, strain nat1, stronger effect = lower value 1.02 | S. cerevisiae deletion strains, locus YDL074C, strain BRE1, stronger effect = lower value 0.999 | S. cerevisiae deletion strains, locus YDL101C, strain DUN1, stronger effect = lower value 1 | S. cerevisiae deletion strains, locus YDL134C, strain PPH21, stronger effect = lower value 1 | S. cerevisiae deletion strains, locus YDL185W, strain tfp1, stronger effect = lower value 1.01 | S. cerevisiae deletion strains, locus YDL192W, strain arf1, stronger effect = lower value 1.02 | S. cerevisiae deletion strains, locus YDR001C, strain nth1, stronger effect = lower value 1.01 | S. cerevisiae deletion strains, locus YDR069C, strain doa4, stronger effect = lower value 1.03 | S. cerevisiae deletion strains, locus YDR101C, strain arx1, stronger effect = lower value 0.981 | S. cerevisiae deletion strains, locus YDR137W, strain rgp1, stronger effect = lower value 0.984 | S. cerevisiae deletion strains, locus YDR150W, strain NUM1, stronger effect = lower value 1.01 | S. cerevisiae deletion strains, locus YDR159W, strain sac3, stronger effect = lower value 1.03 | S. cerevisiae deletion strains, locus YDR162C, strain NBP2, stronger effect = lower value 1.02 | S. cerevisiae deletion strains, locus YDR195W, strain ref2 1.01 | S. cerevisiae deletion strains, locus YDR297W, strain sur2, stronger effect = lower value 1.01 | S. cerevisiae deletion strains, locus YDR318W, strain mcm21, stronger effect = lower value 1.01 | S. cerevisiae deletion strains, locus YDR334W, strain swr1, stronger effect = lower value 1.02 | S. cerevisiae deletion strains, locus YDR335W, strain msn5, stronger effect = lower value 1.03 | S. cerevisiae deletion strains, locus YDR388W, stronger effect = lower value 1.01 | S. cerevisiae deletion strains, locus YDR392W, strain spt3, stronger effect = lower value 1.03 | S. cerevisiae deletion strains, locus YDR502C, strain sam2, stronger effect = lower value 1.01 | S. cerevisiae deletion strains, locus YEL003W, strain gim4, stronger effect = lower value 1.02 | S. cerevisiae deletion strains, locus YEL037C, strain rad23, stronger effect = lower value 1.01 | S. cerevisiae deletion strains, locus YEL061C, strain CIN8 (second series), stronger effect = lower value 1.01 | S. cerevisiae deletion strains, locus YEL061C, strain CIN8, stronger effect = lower value 1.01 | S. cerevisiae deletion strains, locus YER015W, strain faa2, stronger effect = lower value 1.01 | S. cerevisiae deletion strains, locus YER016W, strain bim1, stronger effect = lower value 1.02 | S. cerevisiae deletion strains, locus YER110C, stronger effect = lower value 1.01 | S. cerevisiae deletion strains, locus YER111C, strain swi4, stronger effect = lower value 1.01 | S. cerevisiae deletion strains, locus YER155C, strain BEM2 (second series), stronger effect = lower value 1.03 | S. cerevisiae deletion strains, locus YER155C, strain BEM2, stronger effect = lower value 1 | S. cerevisiae deletion strains, locus YER167W, strain BCK2, stronger effect = lower value 1.01 | S. cerevisiae deletion strains, locus YFR010W, strain ubp6, stronger effect = lower value 1.02 | S. cerevisiae deletion strains, locus YGL078C, strain dbp3, stronger effect = lower value 1.01 | S. cerevisiae deletion strains, locus YGL086W, strain mad1, stronger effect = lower value 0.997 | S. cerevisiae deletion strains, locus YGL167C, strain pmr1, stronger effect = lower value 0.956 | S. cerevisiae deletion strains, locus YGL173C, strain kem1, stronger effect = lower value 1.01 | S. cerevisiae deletion strains, locus YGL227W, strain vid30, stronger effect = lower value 1.01 | S. cerevisiae deletion strains, locus YGL240W, strain doc1, stronger effect = lower value 1.01 | S. cerevisiae deletion strains, locus YGL248W, strain PDE1, stronger effect = lower value 1 | S. cerevisiae deletion strains, locus YGL253W, strain hxk2, stronger effect = lower value 1.02 | S. cerevisiae deletion strains, locus YGR078C, strain PAC10, stronger effect = lower value 1.02 | S. cerevisiae deletion strains, locus YGR135W, strain pre9, stronger effect = lower value 1.03 | S. cerevisiae deletion strains, locus YGR252W, strain gcn5, stronger effect = lower value 1.02 | S. cerevisiae deletion strains, locus YHR013C, strain ard1, stronger effect = lower value 1.05 | S. cerevisiae deletion strains, locus YHR027C, strain rpn1, stronger effect = lower value 1.01 | S. cerevisiae deletion strains, locus YHR030C, strain SLT2, stronger effect = lower value 1.02 | S. cerevisiae deletion strains, locus YHR079C, strain IRE1 (second series), stronger effect = lower value 1.01 | S. cerevisiae deletion strains, locus YHR094C, strain hxt1, stronger effect = lower value 1.01 | S. cerevisiae deletion strains, locus YHR129C, strain ARP1, stronger effect = lower value 1.01 | S. cerevisiae deletion strains, locus YHR142W, strain chs7, stronger effect = lower value 1.01 | S. cerevisiae deletion strains, locus YHR200W, strain rpn10, stronger effect = lower value 1 | S. cerevisiae deletion strains, locus YIL066C, strain RNR3, stronger effect = lower value 1 | S. cerevisiae deletion strains, locus YIL073C, strain SPO22, stronger effect = lower value 1.05 | S. cerevisiae deletion strains, locus YIL125W, strain kgd1, stronger effect = lower value 1 | S. cerevisiae deletion strains, locus YIR030C, strain dcg1, stronger effect = lower value 1.01 | S. cerevisiae deletion strains, locus YJL092W, strain hpr5, stronger effect = lower value 1.01 | S. cerevisiae deletion strains, locus YJL095W, strain BCK1 (second series), stronger effect = lower value 1.02 | S. cerevisiae deletion strains, locus YJL095W, strain BCK1, stronger effect = lower value 0.996 | S. cerevisiae deletion strains, locus YJL115W, strain asf1, stronger effect = lower value 1.02 | S. cerevisiae deletion strains, locus YJL129C, strain trk1, stronger effect = lower value 1.03 | S. cerevisiae deletion strains, locus YJL134W, strain LCB3, stronger effect = lower value 1.01 | S. cerevisiae deletion strains, locus YJL154C, strain vps35, stronger effect = lower value 1.02 | S. cerevisiae deletion strains, locus YJL164C, strain tpk1, stronger effect = lower value 1.02 | S. cerevisiae deletion strains, locus YJL166W, strain qcr8, stronger effect = lower value 1.02 | S. cerevisiae deletion strains, locus YJL168C, strain set2, stronger effect = lower value 1 | S. cerevisiae deletion strains, locus YJL187C, strain SWE1 (second series), stronger effect = lower value 0.993 | S. cerevisiae deletion strains, locus YJL187C, strain SWE1, stronger effect = lower value 1.02 | S. cerevisiae deletion strains, locus YJR043C, strain POL32, stronger effect = lower value 1.01 | S. cerevisiae deletion strains, locus YJR075W, strain HOC1, stronger effect = lower value 1 | S. cerevisiae deletion strains, locus YKL009W, strain mrt4, stronger effect = lower value 1.02 | S. cerevisiae deletion strains, locus YKL068W, stronger effect = lower value 1 | S. cerevisiae deletion strains, locus YKL085W, strain MDH1 (second series), stronger effect = lower value 1.02 | S. cerevisiae deletion strains, locus YKL085W, strain MDH1, stronger effect = lower value 1.02 | S. cerevisiae deletion strains, locus YKL160W, strain elf1, stronger effect = lower value 1.01 | S. cerevisiae deletion strains, locus YKL190W, strain CNB1, stronger effect = lower value 1.02 | S. cerevisiae deletion strains, locus YKR001C, strain vps1, stronger effect = lower value 1 | S. cerevisiae deletion strains, locus YKR026C, strain gcn3, stronger effect = lower value 1.01 | S. cerevisiae deletion strains, locus YKR091W, strain srl3, stronger effect = lower value 1.01 | S. cerevisiae deletion strains, locus YLL001W, strain dnm1, stronger effect = lower value 1.01 | S. cerevisiae deletion strains, locus YLL026W, stronger effect = lower value 1.01 | S. cerevisiae deletion strains, locus YLL041C, strain sdh2, stronger effect = lower value 1.02 | S. cerevisiae deletion strains, locus YLR027C, strain aat2, stronger effect = lower value 1.01 | S. cerevisiae deletion strains, locus YLR039C, strain RIC1, stronger effect = lower value 1.03 | S. cerevisiae deletion strains, locus YLR058C, strain SHM2, stronger effect = lower value 1.01 | S. cerevisiae deletion strains, locus YLR102C, strain apc9, stronger effect = lower value 1 | S. cerevisiae deletion strains, locus YLR221C, strain rsa3, stronger effect = lower value 1.01 | S. cerevisiae deletion strains, locus YLR258W, strain gsy2, stronger effect = lower value 1.01 | S. cerevisiae deletion strains, locus YLR262C, strain YPT6 (second series), stronger effect = lower value 1 | S. cerevisiae deletion strains, locus YLR262C, strain YPT6, stronger effect = lower value 1 | S. cerevisiae deletion strains, locus YLR268W, strain sec22, stronger effect = lower value 1.01 | S. cerevisiae deletion strains, locus YLR320W, strain mms22, stronger effect = lower value 1.02 | S. cerevisiae deletion strains, locus YLR330W, strain CHS5, stronger effect = lower value 1.01 | S. cerevisiae deletion strains, locus YLR342W, strain FKS1 (second series), stronger effect = lower value 1.03 | S. cerevisiae deletion strains, locus YLR342W, strain FKS1, stronger effect = lower value 1.02 | S. cerevisiae deletion strains, locus YLR357W, strain rsc2, stronger effect = lower value 1.04 | S. cerevisiae deletion strains, locus YLR370C, strain arc18, stronger effect = lower value 1.01 | S. cerevisiae deletion strains, locus YLR371W, strain rom2, stronger effect = lower value 1 | S. cerevisiae deletion strains, locus YLR384C, strain iki3, stronger effect = lower value 1.02 | S. cerevisiae deletion strains, locus YLR418C, strain cdc73, stronger effect = lower value 1.04 | S. cerevisiae deletion strains, locus YML016C, strain PPZ1, stronger effect = lower value 1.01 | S. cerevisiae deletion strains, locus YML032C, strain rad52, stronger effect = lower value 1 | S. cerevisiae deletion strains, locus YML120C, strain ndi1, stronger effect = lower value 1.02 | S. cerevisiae deletion strains, locus YML124C, strain tub3, stronger effect = lower value 1.01 | S. cerevisiae deletion strains, locus YMR058W, strain fet3, stronger effect = lower value 1.02 | S. cerevisiae deletion strains, locus YMR078C, strain ctf18, stronger effect = lower value 1.01 | S. cerevisiae deletion strains, locus YMR125W, strain sto1, stronger effect = lower value 1.02 | S. cerevisiae deletion strains, locus YMR129W, stronger effect = lower value 1.02 | S. cerevisiae deletion strains, locus YMR205C, strain PFK2, stronger effect = lower value 1.02 | S. cerevisiae deletion strains, locus YMR223W, strain ubp8, stronger effect = lower value 1.04 | S. cerevisiae deletion strains, locus YMR231W, strain pep5, stronger effect = lower value 1.01 | S. cerevisiae deletion strains, locus YMR307W, strain GAS1, stronger effect = lower value 1.02 | S. cerevisiae deletion strains, locus YNL067W, strain RPL9B, stronger effect = lower value 0.999 | S. cerevisiae deletion strains, locus YNL071W, strain lat1, stronger effect = lower value 1.01 | S. cerevisiae deletion strains, locus YNL153C, strain GIM3, stronger effect = lower value 0.985 | S. cerevisiae deletion strains, locus YNL209W, strain ssb2, stronger effect = lower value 1.02 | S. cerevisiae deletion strains, locus YNL233W, strain BNI4, stronger effect = lower value 0.982 | S. cerevisiae deletion strains, locus YNL248C, strain rpa49, stronger effect = lower value 1 | S. cerevisiae deletion strains, locus YNL250W, strain rad50, stronger effect = lower value 1.05 | S. cerevisiae deletion strains, locus YNL271C, strain bni1, stronger effect = lower value 1.01 | S. cerevisiae deletion strains, locus YNL298W, strain CLA4, stronger effect = lower value 1.02 | S. cerevisiae deletion strains, locus YNL307C, strain MCK1, stronger effect = lower value 1.01 | S. cerevisiae deletion strains, locus YNL322C, strain KRE1 (second series), stronger effect = lower value 1 | S. cerevisiae deletion strains, locus YNR049C, strain mso1, stronger effect = lower value 1.01 | S. cerevisiae deletion strains, locus YNR052C, strain pop2, stronger effect = lower value 1 | S. cerevisiae deletion strains, locus YOL006C, strain TOP1, stronger effect = lower value 1 | S. cerevisiae deletion strains, locus YOL012C, strain htz1 0.634 | S. cerevisiae deletion strains, locus YOL147C, strain pex11, stronger effect = lower value 1.01 | S. cerevisiae deletion strains, locus YOR001W, strain rrp6, stronger effect = lower value 1.01 | S. cerevisiae deletion strains, locus YOR061W, strain CKA2, stronger effect = lower value 1.01 | S. cerevisiae deletion strains, locus YOR069W, strain VPS5, stronger effect = lower value 1 | S. cerevisiae deletion strains, locus YOR070C, strain gyp1, stronger effect = lower value 1.02 | S. cerevisiae deletion strains, locus YOR080W, strain dia2, stronger effect = lower value 1.03 | S. cerevisiae deletion strains, locus YOR083W, strain WHI5, stronger effect = lower value 1.02 | S. cerevisiae deletion strains, locus YOR106W, strain vam3, stronger effect = lower value 1.01 | S. cerevisiae deletion strains, locus YOR136W, strain idh2, stronger effect = lower value 1 | S. cerevisiae deletion strains, locus YOR144C, strain elg1, stronger effect = lower value 1.01 | S. cerevisiae deletion strains, locus YOR184W, strain ser1, stronger effect = lower value 1.01 | S. cerevisiae deletion strains, locus YOR265W, strain rbl2, stronger effect = lower value 1.02 | S. cerevisiae deletion strains, locus YOR270C, strain vph1, stronger effect = lower value 1.03 | S. cerevisiae deletion strains, locus YOR290C, strain snf2, stronger effect = lower value 1.01 | S. cerevisiae deletion strains, locus YOR316C, strain cot1, stronger effect = lower value 1.01 | S. cerevisiae deletion strains, locus YPL051W, strain arl3, stronger effect = lower value 1.01 | S. cerevisiae deletion strains, locus YPL078C, strain atp4, stronger effect = lower value 1.02 | S. cerevisiae deletion strains, locus YPL106C, strain sse1, stronger effect = lower value 1.03 | S. cerevisiae deletion strains, locus YPL240C, strain hsp82, stronger effect = lower value 1.02 | S. cerevisiae deletion strains, locus YPR119W, strain clb2, stronger effect = lower value 1.01 | S. cerevisiae deletion strains, locus YPR141C, strain kar3, stronger effect = lower value 1 | S. cerevisiae deletion strains, locus YPR163C, strain tif3, stronger effect = lower value 1.01 | S. cerevisiae deletion strains, locus YPR167C, strain met16, stronger effect = lower value 1 | S. cerevisiae deletion strains, strain wtn01, stronger effect = lower value 1.01 | S. cerevisiae strains, strain wild type, stronger effect = lower value 1.01
